The source of these data is PubChem BioAssay.

SMILES strings stand for the structures. “And” between values parts separate entries of the source, which are not always exact repeats. Identical values can stand only once. The source made the active and inactive calls. Unless noted, how the calls were made is not given here.

Experiment [1] can be described thus: liver-stage malaria parasite growth inhibition, primary screen, cell-based, HepG2, luciferase luminescence, HepG2 viability (AID 624349; in the data active means parasite load remaining mostly below about 12%, no sharp cut-off; inactive means mostly above about 10%;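 further: 100% = mean of DMSO negative control wells on the same plate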). As to conditions: P. berghei liver stage in HepG2, luciferase luminescence, concentration not given here; parasite load remaining: stronger effect = lower value; viability: measured here: HepG2 viability without parasites.
Experiment [2] in a line: Cy5 fluorescence interference with SSB-bound oligo, artefact control for HCV NS3 helicase inhibitor project, biochemical, NIH Clinical Collection, E. coli SSB (AID 743268).
Experiment [3] relates to Hepatitis C virus NS3 helicase. Briefly: HCV NS3 helicase inhibitors, primary screen, biochemical, fluorescence polarization, NIH Clinical Collection (AID 743270). As to conditions: NS3 helicase binding to Cy5-dT15 DNA, stronger effect = higher value, concentration not given here. In general terms: Fluorescence polarisation rises when a labelled molecule tumbles more slowly, as on binding a larger partner.

Experiment [4] deals with Single-stranded DNA-binding protein (Escherichia coli (strain K12)) (UniProt P0AGE0). Briefly: E. coli SSB displacement from DNA, counter-screen for HCV NS3 helicase inhibitor project, biochemical, fluorescence polarization, NIH Clinical Collection (AID 743271; in the data active means inhibition above about 28%). As to conditions: stronger effect = higher value, concentration not given here.
A short description of experiment [5]: fluorescence interference in NS3h assay format, artefact control for HCV NS3 helicase inhibitor project, biochemical, NIH Clinical Collection (AID 743272).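 Further: HCV NS3 helicase with a Cy5 labelled single stranded DNA probe.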 Particulars: fluorescence interference counterscreen, stronger effect = lower value. On the technique in general: A counterscreen serves to expose hits that act by an unwanted route or on another target.
The subject of experiment [6] is Neuropilin-2 / VEGF-C interaction (human). Briefly: inhibitors of NRP2–VEGF-C binding, biochemical, microplate binding format, z-score (AID 743281). Particulars: microplate NRP2/VEGF-C binding assay; stronger effect = lower value.
Experiment [7] is described as follows: stimulators of nuclear beta-catenin in C2C12, primary screen, imaging, WNT3A-conditioned medium, mouse C2C12, NPC library (AID 1117326; in the data active means nuclear beta-catenin stimulation mostly above about 4.2%, no sharp cut-off; inactive means mostly below about 10%). Particulars: stronger effect = higher value.
The nature of experiment [8]: stimulators of insulin release from INS-1E, primary screen, cell-based, 5 mM glucose, NPC library (AID 1117329;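 active means compound raises insulin release from rat beta cells at 5 mM glucose, no numeric limit stated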). As to conditions: rat INS-1E insulin secretion, at 10 µM, stronger effect = higher value.
Experiment [9] in a line: growth inhibition of GSK3B-pretreated HCT116 cells – cell-based, CellTiter-Glo, 0.2 to 20 µM (AID 1117336;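 active means compounds lowering colon cancer cell viability after pretreatment blocking the GSK3B kinase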). As to conditions: HCT116 viability after GSK3B inhibitor, at 20 µM, stronger effect = higher value.
Experiment [10] is described as follows: inhibition of endothelial tube formation, primary screen, imaging, VEGF stimulated, CD31 staining, tube area, NPC library (AID 1117340;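 active means compound that reduces growth-factor-driven endothelial tube area in a mixed cell culture, no cutoff stated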). As to conditions: VEGF-stimulated ADSC/ECFC co-culture, at 10 µM, stronger effect = higher value.
Experiment [11] in a line: glucagon-like peptide 1 release enhancers, primary assay, NCI-H716 cell line, NPC library (AID 1117341;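 active means compound raises GLP1 secretion from the human gut endocrine cells, with no numeric limit stated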). As to conditions: NCI-H716 cells, at 10 µM, stronger effect = higher value.
The nature of experiment [12]: HCT116 colon cancer cell growth inhibition, primary screen, CellTiter-Glo luminescence, NPC library (AID 1117342;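 active means compounds that lower survival of HCT116 colon cancer cells in the luminescence readout, no numeric limit stated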). Particulars: at 20 µM (top of the series).
A short description of experiment [13]: CellTiter-Glo luminescent readout of SW480 viability loss, NPC library primary (AID 1117343;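 active means compounds that lower viability of the colon cancer cells in the luminescence readout, with no numeric limit stated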). As to conditions: CellTiter-Glo luminescence; at 20 µM (top of the series). Background: In ATP-based viability assays light output follows the ATP content of the culture.
Experiment [14] in a line: decreased DLD-1 cellular survival, CellTiter-Glo luminescent readout, NPC compound collection, primary HTS (AID 1117346;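 active means compounds that lower survival of DLD-1 colon cancer cells in the luminescence readout, no cutoff given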). As to conditions: DLD-1 viability, CellTiter-Glo luminescence; at 20 µM (top of the series).

Turning to `CN(C)CC/C=C1/c2ccccc2COc2ccc(CC(=O)O)cc21`, the parasite load remaining in [1] is 66.3% (inactive) and 36.6% (inactive). The viability (as a rule, a read-out of living cells in per cent, often relative to untreated cells) in [1] was 81.2% and 101%. In addition, the fluorescence ratio in experiment [2] is 0.96 (inactive); in experiment [5], 0.94 (inactive). The results for the inhibition in [3] and in [4] were -6.33% (inactive) and -3.54% (inactive), respectively. Also, in [6], the z-score is -0.65 (inactive). Besides, the nuclear beta-catenin stimulation in experiment [7] (at 10 µM) was -0.9% (inactive); in experiment [7] (stimulation, at 2 µM), 0.1%. Also, the insulin secretion stimulation in [8] is 1.85% (inactive). The viability decrease in experiment [9] was -0.6% (inactive). Further, in [10], the tube area decrease was 5.6% (inactive). For the same compound, in experiment [11], the GLP1 secretion stimulation was -0.7% (inactive). Besides, in experiment [12], the inhibition of viability is 3.7% (inactive). Besides, the results for the viability decrease (inhibition) in experiment [13] and in [14] were -7.7% (inactive) and 7.1% (inactive), respectively.

Consider `CC(Cc1ccccc1)(NC(=O)CN)c1ccccc1` (stereo not given), for which the parasite load remaining in experiment [1] is 118% (inactive). Besides, in experiment [1], the viability is 74.8%. Further, the fluorescence ratio in experiment [2] is 1.07 (inactive); in experiment [5] it was 1.03 (inactive). Moreover, the inhibition (as a rule, the change of the read-out against control, counted positive when it falls) is 5.15% (inactive) in experiment [3] and 6.83% (inactive) in experiment [4]. The z-score in experiment [6] was 1.57 (inactive). The nuclear beta-catenin stimulation was 0.8% (inactive) in [7] (at 10 µM) and 0% in experiment [7] (stimulation, at 2 µM). In experiment [8], the insulin secretion stimulation is 2.2% (inactive). Moreover, the viability decrease in [9] is -5.9% (inactive). Moreover, the tube area decrease in experiment [10] is -10.6% (inactive). Further, the GLP1 secretion stimulation in experiment [11] was 0.5% (inactive). The inhibition of viability in experiment [12] is 13.7% (inactive). Also, the viability decrease (inhibition) is 17.1% (inactive) in experiment [13] and 19.6% (inactive) in [14].

On to `Cc1ccsc1C(=CCCN1CCC[C@@H](C(=O)O)C1)c1sccc1C`, for which the parasite load remaining in experiment [1] is 111% (inactive). Further, the viability in [1] is 71.9%. Also, the fluorescence ratio is 0.99 (inactive) in [2] and 0.96 (inactive) in [5]. Also, the inhibition in [3] was -2.77% (inactive); in experiment [4], 3.75% (inactive). The z-score in [6] was 1.77 (inactive). For the same compound, the nuclear beta-catenin stimulation in experiment [7] (at 10 µM) was 1.8% (inactive); in experiment [7] (stimulation, at 2 µM), 0.9%. Moreover, in experiment [8], the insulin secretion stimulation was 0.1% (inactive). Further, the viability decrease in experiment [9] is -15.1% (inactive). Also, the tube area decrease in [10] was -6.2% (inactive). Further, in experiment [11], the GLP1 secretion stimulation is 2.2% (inactive). The inhibition of viability in [12] is 25% (inactive). Moreover, the viability decrease (inhibition) was -16.3% (inactive) in [13] and 2.5% (inactive) in [14].

For the compound `CNS(=O)(=O)Cc1ccc2[nH]cc(CCN(C)C)c2c1`, in [1], the parasite load remaining is 108% (inactive) and 29.1% (inactive). Further, the viability in [1] is 93.1% and 65.5%. In addition, the fluorescence ratio in experiment [2] is 1.05 (inactive); in [5], 1.03 (inactive). In addition, the inhibition was 5.94% (inactive) in experiment [3] and 6.06% (inactive) in [4]. Also, the z-score in [6] is 0.0332 (inactive). Further, the nuclear beta-catenin stimulation in experiment [7] (at 10 µM) was 0.9% (inactive); in [7] (stimulation, at 2 µM), 0.4%. In addition, the insulin secretion stimulation in experiment [8] is 0.3% (inactive). The viability decrease in [9] is -2.3% (inactive). For the same compound, the tube area decrease in [10] was 15.1% (inactive). In addition, the GLP1 secretion stimulation in experiment [11] was 1.4% (inactive). Further, the inhibition of viability in [12] is -2.93% (inactive). Besides, the viability decrease (inhibition) was 66.2% (active) in experiment [13] and -3.8% (inactive) in experiment [14].

With `CN1CCC(=C2c3ccccc3CCc3sccc32)CC1`, the parasite load remaining in [1] was 28.2% (inactive) and 50.3% (inactive) and 34.4% (inactive). Also, in experiment [1], the viability is 70.7% and 95.5% and 65.5%. The fluorescence ratio was 0.99 (inactive) in [2] and 0.94 (inactive) in experiment [5]. For the same compound, the inhibition is -1.98% (inactive) in experiment [3] and -0.87% (inactive) in experiment [4]. Besides, the z-score in [6] was 1.11 (inactive). The nuclear beta-catenin stimulation in experiment [7] (at 10 µM) is -0.8% (inactive); in experiment [7] (stimulation, at 2 µM), -1.1%. The insulin secretion stimulation in experiment [8] was 6.65% (inactive). The viability decrease in experiment [9] is 47.1% (inactive). Besides, the tube area decrease in experiment [10] is 28.1% (inactive). Besides, the GLP1 secretion stimulation in experiment [11] was 5.3% (inactive). Also, the inhibition of viability in experiment [12] was 20.1% (inactive). Besides, the viability decrease (inhibition) was 103% (active) in experiment [13] and 26.9% (inactive) in [14].
